Screens deposited in PubChem by National Center for Advancing Translational Sciences (NCATS).
Shown are actives, neighbours in structure and some others; about 12% of the full set was active somewhere.
BAZ2B block = blocks human BAZ2B. Q9UIF8. AlphaScreen BAZ2B-H3K14Ac peptide displacement. Potency, µM (series often up to 114 µM), usual class: inhibitors. 360,000 tested, 4.4% active. AID 504333; also: nearly all actives have a fitted effect of over 60% in size
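Protein-peptide AlphaScreen: BAZ2B 50 nM, b-H3K14Ac 50 nM, 1x PBS pH 7.4 + 0.01% Tween-20. Preincubation 30 min RT; cpd 30 min RT (top 110 uM); beads 20 min RT, light-protected.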
HP1b chromo inh = inhibitors of HP1-beta chromodomain binding to methylated histone tails; P83916; Potency, µM (top dose mostly 114 µM), most hits filed as inhibitors; 390,000 tested, 0.56% active; AlphaScreen HP1-beta / biotin-H3K9me3 peptide binding; AID 540317; also: nearly all actives have a fitted effect of over 70% in size
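AlphaScreen: HP1-beta (50 nM) preformed 30 min with biotin-H3(1-18)K9me3 peptide (50 nM) in PBS pH 7.4, 0.01% Tween-20. Compound added for 30 min at RT, then streptavidin donor/nickel chelate acceptor beads (10 ug/mL) for 30 min.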
Sfp PPTase inh = inhibitors of Bacillus subtilis Sfp phosphopantetheinyl transferase | Q9F4F7 | Biochemical Sfp PPTase activity, qHTS | Potency, µM, most hits filed as inhibitors | 310,000 tested, 3.5% active | AID 1490;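 also: the enzyme is Sfp with the accession as filed and its product quenches rhodamine fluorescence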
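Sfp 15 nM + cpd, 15 min RT; start w/ rhodamine-CoA 5 uM, BHQ-2-YbbR 12.5 uM (final); 50 mM Hepes pH 7.6, 10 mM MgCl2, 0.01% NP-40, 0.01% BSA; read 525/598 nm at 0 and 30 min.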
JMJD2A Tudor inh = blocks the human JMJD2A Tudor domain. 390,000 tested, 4.4% active. Potency, µM (highest dose often 114 µM), actives largely listed as inhibitors. AlphaScreen JMJD2A-Tudor / H3K4me3 peptide binding. O75164; also: nearly all actives have a fitted effect of over 50% in size
Target sequence (O75164 whole entry, looked up, the tested form may be a part): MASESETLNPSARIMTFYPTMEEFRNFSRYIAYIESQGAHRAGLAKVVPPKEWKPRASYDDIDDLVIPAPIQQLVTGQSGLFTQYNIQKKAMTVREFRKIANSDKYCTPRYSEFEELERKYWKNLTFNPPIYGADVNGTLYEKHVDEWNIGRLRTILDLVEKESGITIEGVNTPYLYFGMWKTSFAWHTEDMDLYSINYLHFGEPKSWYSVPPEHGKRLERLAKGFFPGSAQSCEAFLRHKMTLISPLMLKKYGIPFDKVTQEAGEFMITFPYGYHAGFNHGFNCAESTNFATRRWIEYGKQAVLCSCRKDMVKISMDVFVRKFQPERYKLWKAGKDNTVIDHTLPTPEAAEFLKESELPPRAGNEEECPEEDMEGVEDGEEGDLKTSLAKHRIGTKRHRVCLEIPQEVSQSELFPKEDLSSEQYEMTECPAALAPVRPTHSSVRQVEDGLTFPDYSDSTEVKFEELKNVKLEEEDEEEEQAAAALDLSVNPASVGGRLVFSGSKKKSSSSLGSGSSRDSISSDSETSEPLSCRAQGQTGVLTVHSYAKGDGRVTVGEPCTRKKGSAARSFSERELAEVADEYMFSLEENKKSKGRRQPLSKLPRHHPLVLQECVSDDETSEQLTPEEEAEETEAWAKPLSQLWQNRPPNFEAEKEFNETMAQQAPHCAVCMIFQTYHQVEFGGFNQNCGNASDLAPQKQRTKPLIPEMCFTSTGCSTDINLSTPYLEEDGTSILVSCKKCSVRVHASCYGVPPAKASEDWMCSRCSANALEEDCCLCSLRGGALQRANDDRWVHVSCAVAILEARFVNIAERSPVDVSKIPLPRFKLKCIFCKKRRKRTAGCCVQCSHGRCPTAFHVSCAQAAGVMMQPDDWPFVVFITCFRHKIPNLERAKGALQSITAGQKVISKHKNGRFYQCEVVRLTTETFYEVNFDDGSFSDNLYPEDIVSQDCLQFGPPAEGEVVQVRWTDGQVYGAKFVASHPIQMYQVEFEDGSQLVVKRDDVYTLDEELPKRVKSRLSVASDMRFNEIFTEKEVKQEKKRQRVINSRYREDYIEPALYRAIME
G9a block = blocks human histone lysine methyltransferase G9a | 350,000 tested, 8.8% active | AID 504332 | Potency, µM (series often up to 102 µM), hits mostly inhibitors | Q96KQ7 | G9a H3K9 monomethylation, AlphaScreen, 2 h; also: nearly all actives have a fitted effect of over 75% in size
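Quantitative HTS format: methyltransferase activity on a biotin-tagged H3K9 peptide is measured by AlphaScreen, using a rabbit anti-monomethyl-H3K9 antibody with streptavidin donor and anti-IgG acceptor beads. Final levels are 20 nM enzyme, 500 nM peptide, 20 uM SAM; 2 h RT.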
A number is an active result; – = inactive; ? = inconclusive; · = not tested or not shown; [ ] = remark or other dose. Calls follow the shape of the dose curve; as a rule, active = well fitted curve in the direction sought with a large enough effect; inconclusive = small, poorly fitted or top-dose-only effect, or another doubt; inactive = no such curve, though single readings can be large; an effect the other way counts as inactive or inconclusive.

SMILES	BAZ2B block	HP1b chromo inh	Sfp PPTase inh	JMJD2A Tudor inh	G9a block
CCOc1ccc(C(=O)NCC(=O)N2CCCC2)cc1	–	–	–	–	?
CCN(CC)CCOc1c(C)cccc1Cl	79µM	–	–	–	–
O=[N+]([O-])c1nn(-c2cccc(Cl)c2)n(O)c1=NCc1cccnc1	?	–	–	?	7.9µM
CC1=CC2=NC(=O)/C(=C\c3cccn3CCOc3cccc(C)c3)C(=N)N2O1	–	–	?	?	–
Cc1cc(-c2ccc(C)c(S(=O)(=O)N3CCN(c4cccc(C(F)(F)F)c4)CC3)c2)on1	–	–	·	–	–
CCOCCCn1c(=N)c(C(=O)NC(C)c2ccccc2)cc2c(=O)n3cccc(C)c3nc21 (stereo unspecified)	–	–	·	–	–
CCOc1ccc(C2=NC(c3cccs3)=Nc3ccc(C(C)C)cc3N2)cc1	22.4µM	–	·	20µM	10µM
CCn1c2c(c(=N)c3c1CCC3)CCCC2	–	–	–	–	–
C[C@H]1C2=C3C(CC[C@H]4C(OCc5ccc(F)cc5C(F)(F)F)OC[C@](C)([C@@H]34)N(C(=O)OC(C)(C)C)C2)C(CO)C1CO (stereo partly specified)	·	·	–	·	·
Cc1ccccc1N=Nc1c(O)[nH]c2ccccc12	·	–	·	?	·
CCCCCCC(=O)N(O)C1CC(=O)N(c2ccc(Br)cc2)C1=O (stereo unspecified)	–	–	22.4µM	25.1µM	0.631µM
Oc1c(/C=N/c2ccccn2)sc2ccccc12	39.8µM	–	–	?	8.91µM
C=CCOc1ccc(CN(C)CC(=O)Nc2ccccc2[N+](=O)[O-])cc1	·	?	?	13µM	14µM
CCOc1ccccc1OCCN1CCCC1	–	–	–	20µM	79µM
Cc1cc(C)nc(N/N=C/C2=C(N3CCOCC3)C(=C/c3ccccc3)/CC2)n1	?	–	–	–	10µM
O=C(Nc1nnc(-c2ccc3c(c2)CCCC3)o1)C1CCCCC1	–	–	–	–	–
CC(C)CC1OC(=O)C2=CCCCC21 (stereo unspecified)	·	·	–	·	·
Cc1ccccc1OC(=O)CSc1nnc(-c2ccc3c(c2)OCO3)o1	–	–	·	–	?
C[C@@H]1CC2C3CCC4=CC(=O)C=CC4(C)[C@@]3(F)[C@@H](O)CC2(C)[C@@]1(O)C(=O)CO (stereo partly specified)	·	·	–	·	2.5µM
Cc1cc(/C=C2\SC(N)=NC2=O)c(C)n1-c1ccccc1	–	–	50µM	–	?
O=[N+]([O-])c1ccccc1-c1ccc(/C=N/n2cnnc2)o1	–	–	–	–	–
O=[N+]([O-])c1cc(-c2cnc3ccccc3n2)ccc1Cl	–	–	–	–	–
CCCSCCCNC(=O)C1CCN(c2nn3cc(-c4ccc(F)cc4)nc3s2)CC1	?	–	·	?	–
Cc1cccnc1CCNC(=O)CC1C(=O)NCCN1CC1CCCCC1 (stereo unspecified)	–	–	–	–	40µM
COc1ccc(N2CCN(CCS(=O)(=O)c3cc(Cl)ccc3Cl)CC2)cc1	45µM	–	·	?	–[2.33 µM]
SMILES	BAZ2B block	HP1b chromo inh	Sfp PPTase inh	JMJD2A Tudor inh	G9a block
Cc1ccccc1C(=O)Nc1nnc(S(=O)(=O)N(C)Cc2ccco2)s1	–	–	45µM	–	?
COC(=O)c1ccc(C2/C(=C(/O)c3ccc4c(c3)CC(C)O4)C(=O)C(=O)N2Cc2cccnc2)cc1 (stereo unspecified)	–	–	–	?	71µM
CCc1ccc(C2CC(=O)c3c([nH]c(C(=O)OC4CCCCCC4)c3C)C2)cc1 (stereo unspecified)	–	–	·	–	–
COC(=O)c1cc(-c2ccc(C)cc2)c2c(=O)n(C)c(=O)n(C)c2n1	–	–	·	–	–
C=CCOC(=O)[C@H](O)[C@@H](O)C(=O)OCC=C	·	·	–	·	·
Cc1cc(Cl)ccc1NNC(N)=S	–	–	50µM	–	20µM
Cn1cccc1C(=O)N1CCC2(CCCN(C(=O)Nc3ccccc3)C2)CC1	·	·	–	·	–[12.7 µM]
COc1cccc(NC(=O)CN(C)C(=O)c2ccccc2OCc2c(C)noc2C)c1	–	–	·	–	7.9µM
COCCCNC(=O)Cn1c(=O)n(-c2cccc(C)c2)c(=O)c2c3c(sc21)CN(C(C)=O)CC3	–	–	·	–	–
